Results from article PMC7862700, “An all-to-all approach to the identification of sequence-specific readers for epigenetic DNA modifications on cytosine”.

Assays:
Assay in all cases: DAPPL (digital affinity profiling via proximity ligation, sequencing); 10 mM Tris-HCl pH 7.5, 50 mM NaCl, 1 mM DTT, 4% glycerol, room temperature, 30 min; GST-TFs on glutathione beads, 16-mer random dsDNA library, 0.1% formaldehyde crosslink after washing; high values mean tight binding
FEV = target: T1, FEV (Homo sapiens, UniProt Q99581 1-238); details: protein: recombinant; tags: N-terminal GST; dsDNA, one strand shown
T1 sequence: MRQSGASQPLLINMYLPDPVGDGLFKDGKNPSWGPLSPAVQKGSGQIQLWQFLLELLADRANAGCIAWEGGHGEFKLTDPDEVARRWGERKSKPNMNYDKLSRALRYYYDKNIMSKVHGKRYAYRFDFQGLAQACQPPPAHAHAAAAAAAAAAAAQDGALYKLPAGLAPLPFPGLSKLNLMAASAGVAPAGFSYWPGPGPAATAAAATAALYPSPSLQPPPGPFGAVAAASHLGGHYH
How it was run: (§1)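 Binding signal is each hexamer's read frequency for a factor divided by its frequency in the tag-only sample. The factors were GST-fused human transcription factors from yeast, captured on glutathione beads, DNA-barcoded and pooled with that sample. Pools were incubated with 200 nmole of a random double-stranded 16-mer DNA library in Tris/NaCl/DTT/glycerol buffer at room temperature for 30 min, then washed, crosslinked with 0.1% formaldehyde, proximity-ligated with BsaI/T4 ligase (1 h, 37 °C), PCR-amplified and sequenced on an Illumina NextSeq500.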

ETV5 = ETV5 (Homo sapiens, UniProt P41161 1-510); details: protein: recombinant; tags: N-terminal GST; dsDNA, one strand shown
Chain of ETV5 (P41161 whole entry): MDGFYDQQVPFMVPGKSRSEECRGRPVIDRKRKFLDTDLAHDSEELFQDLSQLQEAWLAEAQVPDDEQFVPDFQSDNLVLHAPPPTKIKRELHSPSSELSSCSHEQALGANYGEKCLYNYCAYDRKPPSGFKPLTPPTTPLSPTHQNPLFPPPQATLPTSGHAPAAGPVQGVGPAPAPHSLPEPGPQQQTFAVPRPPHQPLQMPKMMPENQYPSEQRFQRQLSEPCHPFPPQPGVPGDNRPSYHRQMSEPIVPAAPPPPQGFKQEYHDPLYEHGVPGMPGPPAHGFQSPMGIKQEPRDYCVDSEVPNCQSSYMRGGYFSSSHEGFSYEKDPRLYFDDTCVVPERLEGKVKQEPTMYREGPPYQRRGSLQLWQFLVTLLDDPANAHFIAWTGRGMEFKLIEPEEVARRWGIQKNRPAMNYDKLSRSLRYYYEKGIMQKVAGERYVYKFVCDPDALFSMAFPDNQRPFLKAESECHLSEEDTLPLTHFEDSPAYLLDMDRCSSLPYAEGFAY
How it was run: as §1

HSF1 = HSF1 (Homo sapiens, UniProt Q00613 1-529); details: protein: recombinant; tags: N-terminal GST; chain copies: 3; dsDNA, one strand shown
Chain of HSF1 (Q00613 whole entry): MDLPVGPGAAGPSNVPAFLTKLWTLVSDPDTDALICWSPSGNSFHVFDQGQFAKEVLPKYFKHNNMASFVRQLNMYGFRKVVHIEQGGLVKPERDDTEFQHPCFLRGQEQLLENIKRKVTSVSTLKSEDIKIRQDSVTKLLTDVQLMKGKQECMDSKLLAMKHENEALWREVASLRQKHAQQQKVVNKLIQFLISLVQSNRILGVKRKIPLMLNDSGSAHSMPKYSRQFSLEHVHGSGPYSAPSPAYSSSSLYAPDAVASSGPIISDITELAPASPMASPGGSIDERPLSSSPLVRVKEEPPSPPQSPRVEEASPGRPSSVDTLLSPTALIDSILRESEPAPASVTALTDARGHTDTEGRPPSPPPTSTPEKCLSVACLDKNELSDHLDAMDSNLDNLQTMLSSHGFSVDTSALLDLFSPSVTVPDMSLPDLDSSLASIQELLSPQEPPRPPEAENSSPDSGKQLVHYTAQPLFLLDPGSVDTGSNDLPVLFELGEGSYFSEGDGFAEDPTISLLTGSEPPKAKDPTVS
How it was run: as §1

SPIC = target: T2, SPIC (Homo sapiens, UniProt Q8N5J4 1-248); details: protein: recombinant; tags: N-terminal GST; dsDNA, one strand shown
T2 sequence: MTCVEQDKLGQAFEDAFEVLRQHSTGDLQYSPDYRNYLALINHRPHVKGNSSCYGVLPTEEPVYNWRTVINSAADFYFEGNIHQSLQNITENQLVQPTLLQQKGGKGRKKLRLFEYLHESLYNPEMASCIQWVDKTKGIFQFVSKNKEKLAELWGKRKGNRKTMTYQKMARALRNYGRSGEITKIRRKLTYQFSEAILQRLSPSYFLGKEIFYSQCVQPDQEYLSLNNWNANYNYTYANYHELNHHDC
How it was run: as §1

ELF4 = ELF4 (Homo sapiens, UniProt Q99607 1-663); details: protein: recombinant; tags: N-terminal GST; dsDNA, one strand shown
Chain of ELF4 (Q99607 whole entry): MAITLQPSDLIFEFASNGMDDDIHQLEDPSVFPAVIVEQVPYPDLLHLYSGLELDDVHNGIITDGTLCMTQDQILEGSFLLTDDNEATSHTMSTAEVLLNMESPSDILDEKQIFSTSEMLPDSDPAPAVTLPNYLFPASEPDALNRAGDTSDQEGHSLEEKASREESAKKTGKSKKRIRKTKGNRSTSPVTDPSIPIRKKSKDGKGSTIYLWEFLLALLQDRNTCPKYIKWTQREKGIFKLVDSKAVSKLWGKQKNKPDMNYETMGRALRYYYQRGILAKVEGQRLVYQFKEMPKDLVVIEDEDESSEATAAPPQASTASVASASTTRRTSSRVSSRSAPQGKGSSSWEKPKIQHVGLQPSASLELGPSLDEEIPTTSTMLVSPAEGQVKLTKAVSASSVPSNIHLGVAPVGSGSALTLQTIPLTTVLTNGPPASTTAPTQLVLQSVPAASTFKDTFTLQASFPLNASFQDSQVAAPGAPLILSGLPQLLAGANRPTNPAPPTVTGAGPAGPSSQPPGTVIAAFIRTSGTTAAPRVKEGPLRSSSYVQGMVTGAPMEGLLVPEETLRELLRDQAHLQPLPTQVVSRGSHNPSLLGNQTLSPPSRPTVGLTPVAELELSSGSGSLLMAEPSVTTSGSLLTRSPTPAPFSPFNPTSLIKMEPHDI
How it was run: as §1

ELK4 = target: T3, ELK4 (Homo sapiens, UniProt P28324-2 1-405); details: protein: recombinant; tags: N-terminal GST; dsDNA, one strand shown
T3 sequence: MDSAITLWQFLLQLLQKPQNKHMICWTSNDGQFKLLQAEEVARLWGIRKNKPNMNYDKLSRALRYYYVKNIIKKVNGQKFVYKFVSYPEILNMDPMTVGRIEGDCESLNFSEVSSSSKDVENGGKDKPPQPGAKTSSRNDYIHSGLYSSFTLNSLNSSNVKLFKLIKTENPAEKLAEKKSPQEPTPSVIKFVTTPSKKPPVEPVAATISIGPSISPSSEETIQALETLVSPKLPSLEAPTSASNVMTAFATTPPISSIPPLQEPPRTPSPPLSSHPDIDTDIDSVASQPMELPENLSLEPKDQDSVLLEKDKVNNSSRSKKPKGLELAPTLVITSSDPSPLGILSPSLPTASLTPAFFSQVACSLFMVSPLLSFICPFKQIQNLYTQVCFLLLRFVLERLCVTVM
How it was run: as §1

ETV2 = target: T4, ETV2 (Homo sapiens, UniProt O00321 1-342); details: protein: recombinant; tags: N-terminal GST; dsDNA, one strand shown
T4 sequence: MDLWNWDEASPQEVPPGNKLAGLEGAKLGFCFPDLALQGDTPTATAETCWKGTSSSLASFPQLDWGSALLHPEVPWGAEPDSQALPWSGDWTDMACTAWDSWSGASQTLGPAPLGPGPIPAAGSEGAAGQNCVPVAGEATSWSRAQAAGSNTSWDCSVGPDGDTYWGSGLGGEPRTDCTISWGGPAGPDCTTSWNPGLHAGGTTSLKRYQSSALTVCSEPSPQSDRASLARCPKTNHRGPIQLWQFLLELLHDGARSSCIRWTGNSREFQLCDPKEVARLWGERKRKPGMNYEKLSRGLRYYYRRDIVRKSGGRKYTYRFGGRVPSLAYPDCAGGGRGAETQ
How it was run: as §1

ELF3 = target: T5, ELF3 (Homo sapiens, UniProt P78545 1-371); details: protein: recombinant; tags: N-terminal GST; dsDNA, one strand shown
T5 sequence: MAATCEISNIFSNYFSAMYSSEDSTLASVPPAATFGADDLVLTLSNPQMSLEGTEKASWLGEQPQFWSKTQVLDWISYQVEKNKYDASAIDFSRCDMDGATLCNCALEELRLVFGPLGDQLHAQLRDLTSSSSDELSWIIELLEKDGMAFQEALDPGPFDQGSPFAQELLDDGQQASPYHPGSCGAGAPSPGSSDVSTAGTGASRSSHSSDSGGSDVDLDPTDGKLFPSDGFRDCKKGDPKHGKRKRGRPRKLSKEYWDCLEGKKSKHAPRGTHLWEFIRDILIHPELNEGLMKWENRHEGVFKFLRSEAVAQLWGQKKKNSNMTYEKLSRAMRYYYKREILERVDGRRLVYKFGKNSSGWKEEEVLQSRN
How it was run: as §1

CRX = CRX (Homo sapiens, UniProt O43186 1-299); details: protein: recombinant; tags: N-terminal GST; dsDNA, one strand shown
Chain of CRX (O43186 whole entry): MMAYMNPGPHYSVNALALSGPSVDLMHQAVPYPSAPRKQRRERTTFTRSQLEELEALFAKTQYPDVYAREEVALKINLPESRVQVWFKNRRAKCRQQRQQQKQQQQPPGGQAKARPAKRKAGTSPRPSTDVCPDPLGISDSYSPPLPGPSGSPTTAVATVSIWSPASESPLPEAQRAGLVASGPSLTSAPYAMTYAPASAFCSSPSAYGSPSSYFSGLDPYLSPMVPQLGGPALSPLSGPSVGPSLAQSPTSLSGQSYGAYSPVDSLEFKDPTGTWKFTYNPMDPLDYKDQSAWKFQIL
How it was run: as §1

ETV1 = ETV1 (Homo sapiens, UniProt P50549 1-477); details: protein: recombinant; tags: N-terminal GST; dsDNA, one strand shown
Chain of ETV1 (P50549 whole entry): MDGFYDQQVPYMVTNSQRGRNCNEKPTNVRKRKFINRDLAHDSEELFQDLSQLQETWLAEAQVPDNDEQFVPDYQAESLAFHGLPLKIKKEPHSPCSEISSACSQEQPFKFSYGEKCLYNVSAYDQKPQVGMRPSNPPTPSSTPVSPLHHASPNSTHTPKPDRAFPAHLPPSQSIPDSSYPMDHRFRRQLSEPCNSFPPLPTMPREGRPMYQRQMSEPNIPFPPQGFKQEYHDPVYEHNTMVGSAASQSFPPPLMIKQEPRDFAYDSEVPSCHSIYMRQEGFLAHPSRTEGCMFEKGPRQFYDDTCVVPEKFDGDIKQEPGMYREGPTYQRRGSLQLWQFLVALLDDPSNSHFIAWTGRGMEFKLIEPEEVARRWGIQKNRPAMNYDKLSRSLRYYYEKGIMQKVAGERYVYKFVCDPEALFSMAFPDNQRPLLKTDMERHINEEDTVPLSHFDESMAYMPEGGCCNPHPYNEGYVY
How it was run: as §1

ERF = target: T6, ERF (Homo sapiens, UniProt P50548 1-548); details: protein: recombinant; tags: N-terminal GST; dsDNA, one strand shown
T6 sequence: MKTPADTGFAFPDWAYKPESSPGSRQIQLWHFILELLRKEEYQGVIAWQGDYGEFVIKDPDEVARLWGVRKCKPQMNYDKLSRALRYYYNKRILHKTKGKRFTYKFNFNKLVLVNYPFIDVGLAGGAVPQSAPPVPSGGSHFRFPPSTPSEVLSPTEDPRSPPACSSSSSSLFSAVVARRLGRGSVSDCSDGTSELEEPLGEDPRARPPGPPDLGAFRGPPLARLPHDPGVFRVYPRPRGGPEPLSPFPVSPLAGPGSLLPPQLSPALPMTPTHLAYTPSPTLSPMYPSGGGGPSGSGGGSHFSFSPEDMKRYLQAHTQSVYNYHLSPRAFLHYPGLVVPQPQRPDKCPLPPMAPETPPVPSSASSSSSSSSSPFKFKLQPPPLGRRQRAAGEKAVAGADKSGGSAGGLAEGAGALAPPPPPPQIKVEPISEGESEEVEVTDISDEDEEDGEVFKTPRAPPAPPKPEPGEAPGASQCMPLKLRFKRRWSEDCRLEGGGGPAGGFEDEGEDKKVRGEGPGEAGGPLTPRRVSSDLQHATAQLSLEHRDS
How it was run: as §1

ETV3L = target: T7, ETV3L (Homo sapiens, UniProt Q6ZN32 1-361); details: protein: recombinant; tags: N-terminal GST; dsDNA, one strand shown
T7 sequence: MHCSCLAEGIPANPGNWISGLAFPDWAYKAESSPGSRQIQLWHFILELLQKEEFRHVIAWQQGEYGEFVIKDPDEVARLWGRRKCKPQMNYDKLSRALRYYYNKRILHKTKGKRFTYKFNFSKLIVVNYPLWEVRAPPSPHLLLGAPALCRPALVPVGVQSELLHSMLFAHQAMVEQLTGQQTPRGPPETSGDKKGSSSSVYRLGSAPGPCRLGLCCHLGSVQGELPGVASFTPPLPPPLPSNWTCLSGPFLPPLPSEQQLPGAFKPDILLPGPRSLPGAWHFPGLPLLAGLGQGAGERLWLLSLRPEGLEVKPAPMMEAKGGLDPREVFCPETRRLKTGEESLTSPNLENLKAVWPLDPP
How it was run: as §1

ETS2 = target: T8, ETS2 (Homo sapiens, UniProt P15036 1-469); details: protein: recombinant; tags: N-terminal GST; dsDNA, one strand shown
T8 sequence: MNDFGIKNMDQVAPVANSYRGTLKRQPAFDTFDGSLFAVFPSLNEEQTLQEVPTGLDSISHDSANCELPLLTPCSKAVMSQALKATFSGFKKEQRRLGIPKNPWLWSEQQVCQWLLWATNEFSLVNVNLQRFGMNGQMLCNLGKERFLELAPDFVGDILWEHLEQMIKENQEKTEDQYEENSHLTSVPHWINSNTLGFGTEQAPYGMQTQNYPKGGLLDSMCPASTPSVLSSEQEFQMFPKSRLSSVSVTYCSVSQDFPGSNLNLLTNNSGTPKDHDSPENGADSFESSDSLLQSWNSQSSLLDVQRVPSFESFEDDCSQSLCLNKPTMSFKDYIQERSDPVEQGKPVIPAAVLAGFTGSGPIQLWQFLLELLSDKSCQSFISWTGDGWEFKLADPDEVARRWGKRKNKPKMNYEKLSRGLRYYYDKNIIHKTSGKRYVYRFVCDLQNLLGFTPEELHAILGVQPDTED
How it was run: as §1

SPDEF = target: T9, SPDEF (Homo sapiens, UniProt O95238 1-335); details: protein: recombinant; tags: N-terminal GST; dsDNA, one strand shown
T9 sequence: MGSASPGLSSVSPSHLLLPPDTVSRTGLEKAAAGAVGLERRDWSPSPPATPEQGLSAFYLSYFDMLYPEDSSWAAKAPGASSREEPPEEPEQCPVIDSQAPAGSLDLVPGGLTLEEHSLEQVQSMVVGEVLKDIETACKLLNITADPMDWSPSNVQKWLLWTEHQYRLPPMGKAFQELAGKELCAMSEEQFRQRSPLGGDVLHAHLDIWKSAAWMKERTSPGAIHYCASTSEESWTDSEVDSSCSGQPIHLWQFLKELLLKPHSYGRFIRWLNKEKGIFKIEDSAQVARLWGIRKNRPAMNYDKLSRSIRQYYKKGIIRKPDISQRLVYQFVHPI
How it was run: as §1

ETV7 = target: T10, ETV7 (Homo sapiens, UniProt Q9Y603 1-341); details: protein: recombinant; tags: N-terminal GST; dsDNA, one strand shown
T10 sequence: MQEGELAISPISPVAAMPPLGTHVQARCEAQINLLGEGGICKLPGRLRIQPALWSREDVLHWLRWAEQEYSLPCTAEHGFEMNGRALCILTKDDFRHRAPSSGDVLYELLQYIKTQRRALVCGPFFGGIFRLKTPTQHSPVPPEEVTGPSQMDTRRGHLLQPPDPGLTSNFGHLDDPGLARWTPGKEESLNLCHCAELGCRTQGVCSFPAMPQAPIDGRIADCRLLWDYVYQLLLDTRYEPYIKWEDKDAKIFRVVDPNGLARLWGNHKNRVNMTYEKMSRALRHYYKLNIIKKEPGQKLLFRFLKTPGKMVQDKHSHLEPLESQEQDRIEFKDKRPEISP
How it was run: as §1

ELF5 = target: T11, ELF5 (Homo sapiens, UniProt Q9UKW6-2 1-255); details: protein: recombinant; tags: N-terminal GST; dsDNA, one strand shown
T11 sequence: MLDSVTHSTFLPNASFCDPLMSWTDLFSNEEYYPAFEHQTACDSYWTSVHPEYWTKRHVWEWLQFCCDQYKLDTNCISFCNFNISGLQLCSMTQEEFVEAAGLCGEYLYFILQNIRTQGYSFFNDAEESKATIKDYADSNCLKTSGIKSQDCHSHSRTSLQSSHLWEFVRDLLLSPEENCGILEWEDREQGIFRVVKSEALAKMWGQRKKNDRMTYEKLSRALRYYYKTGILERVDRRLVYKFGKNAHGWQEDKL
How it was run: as §1

ETV3 = target: T12, ETV3 (Homo sapiens, UniProt P41162-2 1-143); details: protein: recombinant; tags: N-terminal GST; dsDNA, one strand shown
T12 sequence: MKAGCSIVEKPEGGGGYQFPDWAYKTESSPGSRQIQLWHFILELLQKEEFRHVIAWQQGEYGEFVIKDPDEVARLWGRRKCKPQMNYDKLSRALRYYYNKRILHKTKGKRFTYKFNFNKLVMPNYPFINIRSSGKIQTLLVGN
How it was run: as §1

ETV6 = ETV6 (Homo sapiens, UniProt P41212 1-452); details: protein: recombinant; tags: N-terminal GST; dsDNA, one strand shown
Chain of ETV6 (P41212 whole entry): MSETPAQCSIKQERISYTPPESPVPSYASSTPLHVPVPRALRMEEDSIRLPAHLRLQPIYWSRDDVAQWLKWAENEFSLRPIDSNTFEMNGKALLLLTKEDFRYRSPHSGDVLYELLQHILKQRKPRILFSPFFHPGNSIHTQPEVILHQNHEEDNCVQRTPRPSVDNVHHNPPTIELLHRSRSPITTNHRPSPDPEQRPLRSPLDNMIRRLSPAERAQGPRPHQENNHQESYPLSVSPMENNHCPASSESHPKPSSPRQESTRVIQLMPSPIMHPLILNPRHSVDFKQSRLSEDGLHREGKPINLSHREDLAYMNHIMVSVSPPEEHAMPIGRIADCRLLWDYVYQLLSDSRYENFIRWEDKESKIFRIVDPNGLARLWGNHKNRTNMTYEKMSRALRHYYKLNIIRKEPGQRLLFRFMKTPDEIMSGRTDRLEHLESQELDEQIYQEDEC
How it was run: as §1

Sequence: AAAAAC
- binding signal (FEV): 1.28 fold enrichment (6-mer frequency, TF over GST control)
- binding signal (ETV5): 1.26 fold enrichment (6-mer frequency, TF over GST control)
- binding signal (HSF1): 1.19 fold enrichment (6-mer frequency, TF over GST control)
- binding signal (SPIC): 1.27 fold enrichment (6-mer frequency, TF over GST control)
- binding signal (ELF4): 1.31 fold enrichment (6-mer frequency, TF over GST control)
- binding signal (ELK4): 1.14 fold enrichment (6-mer frequency, TF over GST control)
- binding signal (ETV2): 1.32 fold enrichment (6-mer frequency, TF over GST control)
- binding signal (ELF3): 1.3 fold enrichment (6-mer frequency, TF over GST control)
- binding signal (CRX): 1.16 fold enrichment (6-mer frequency, TF over GST control)
- binding signal (ETV1): 1.27 fold enrichment (6-mer frequency, TF over GST control)
- binding signal (ERF): 1.22 fold enrichment (6-mer frequency, TF over GST control)
- binding signal (ETV3L): 1.25 fold enrichment (6-mer frequency, TF over GST control)
- binding signal (ETS2): 1.29 fold enrichment (6-mer frequency, TF over GST control)
- binding signal (SPDEF): 1.23 fold enrichment (6-mer frequency, TF over GST control)
- binding signal (ETV7): 1.29 fold enrichment (6-mer frequency, TF over GST control)
- binding signal (ELF5): 1.3 fold enrichment (6-mer frequency, TF over GST control)
- binding signal (ETV3): 1.2 fold enrichment (6-mer frequency, TF over GST control)
- binding signal (ETV6): 1.26 fold enrichment (6-mer frequency, TF over GST control)
